The values that follow come from the supplement of paper PMC12494721.

Common to all, as to settings: incubation time: 27 h, anaerobic, 37 °C
The test system of assay [1] is Clostridium sporogenes DSM 1664. Put plainly: growth (OD595) fold change vs plate DMSO controls (fold change (ratio)); higher = more growth. The gist of the method: (§1)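 The reported measure is growth: the fold change against the median of DMSO controls on the plate. Absorbance at 595 nm from anaerobic 96-well mGAM cultures grown for 27 h at 37 °C was blank-subtracted, corrected for background with 20 µM compound solutions in water, and converted to OD with a calibration factor of 5. Fold changes above 1.5 appear as NA, and values are the mean of 2 biological replicates.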

Assay [2] relates to Escherichia coli IAI1. The description is as above. The gist of the method:
as §1

Assay [3] has as its system Klebsiella aerogenes DSM 30053. The description is as above. The gist of the method: as §1
Assay [4] relates to Ruminococcus gnavus DSM 108212. The assay is described as above. The gist of the method:
as §1

The subject of assay [5] is Klebsiella aerogenes DSM 30053. The assay can be described thus: fold change of Histamine concentration vs plate DMSO controls (fold change (ratio)); higher = more amine produced, active = hit call of the paper (significant change in both replicates, either direction). The gist of the method: (§2)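 Amines were quantified by LC–triple-quadrupole MS in dynamic MRM mode against external calibration curves, with drift correction within each batch. The samples were whole anaerobic mGAM cultures of four gut bacterial strains, grown for 27 h at 37 °C in 80 µL wells and extracted with cold acetonitrile/methanol with 0.1% formic acid, then centrifuged. Values are reported as fold change over DMSO controls on the same plate. The mean of 2 biological replicates is given.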

In assay [6] the test system is Clostridium sporogenes DSM 1664. Put plainly: fold change of Tryptamine concentration vs plate DMSO controls (fold change (ratio)); higher = more amine produced, active = hit call of the paper (significant change in both replicates, either direction). The gist of the method: as §2
Assay [7] relates to Ruminococcus gnavus DSM 108212. The assay is described as above. The gist of the method:
as §2

Assay [8] relates to Escherichia coli IAI1. Put plainly: fold change of Putrescine concentration vs plate DMSO controls (fold change (ratio)); higher = more amine produced, active = hit call of the paper (significant change in both replicates, either direction). The gist of the method:
as §2

Assay [9] deals with Klebsiella aerogenes DSM 30053. The description is as above. The gist of the method: as §2
Assay [10] concerns Escherichia coli IAI1. Put plainly: fold change of Cadaverine concentration vs plate DMSO controls (fold change (ratio)); higher = more amine produced, active = hit call of the paper (significant change in both replicates, either direction). The gist of the method: as §2
For assay [11], the system named is Klebsiella aerogenes DSM 30053. The assay is described as above. The gist of the method: as §2
Assay [12] deals with Ruminococcus gnavus DSM 108212. Put plainly: fold change of 2-Phenylethylamine concentration vs plate DMSO controls (fold change (ratio)); higher = more amine produced, active = hit call of the paper (significant change in both replicates, either direction). The gist of the method: as §2

Molecules are shown by their SMILES.

Consider `O=C(O)c1cccnc1` [Niacin] (20 µM), for which the growth in [1] was found to be 0.979; in the assay with Escherichia coli IAI1 [2], 1.07; in assay [3], 1.01; in [4], 0.963. For the same molecule, in assay [5], the “fold change of Histamine concentration” value is 0.97 (inactive). In addition, the “fold change of Tryptamine concentration” value in assay [6] is 0.994 (inactive); in [7], 1.03 (inactive). Besides, the “fold change of Putrescine concentration” value with Escherichia coli IAI1 [8] was 1 (inactive); in assay [9], 1.03 (inactive). For the same molecule, the “fold change of Cadaverine concentration” value is 0.981 (inactive) in the assay on Escherichia coli IAI1 [10] and 1.02 (inactive) in assay [11]. Besides, in assay [12], the “fold change of 2-Phenylethylamine concentration” value was 0.993 (inactive).

In the case of `OC[C@H]1O[C@H](O[C@]2(CCl)O[C@H](CCl)[C@@H](O)[C@@H]2O)[C@H](O)[C@@H](O)[C@H]1Cl` [Sucralose] (50 µM), the growth amounted to 1 in assay [1], 0.927 in the assay on Escherichia coli IAI1 [2], 1.03 in assay [3] and 1.36 in assay [4]. For the same molecule, in [5], the “fold change of Histamine concentration” value is 0.892 (inactive). In addition, the “fold change of Tryptamine concentration” value is 1.28 (active) in assay [6] and 1.11 (inactive) in [7]. Besides, the “fold change of Putrescine concentration” value in the assay with Escherichia coli IAI1 [8] was 0.948 (inactive); in assay [9], 0.943 (inactive). Besides, the “fold change of Cadaverine concentration” value is 1.09 (inactive) in the assay with Escherichia coli IAI1 [10] and 1.06 (inactive) in assay [11]. For the same molecule, the “fold change of 2-Phenylethylamine concentration” value in assay [12] was 1.2 (inactive).

For the molecule `Nc1nc(CC(=O)Nc2ccc(CCNC[C@H](O)c3ccccc3)cc2)cs1` [Mirabegron] (20 µM), the growth in assay [1] worked out at 1.09; in the assay on Escherichia coli IAI1 [2], 1.01; in assay [3], 1.13; in [4], 0.987. Besides, the “fold change of Histamine concentration” value in assay [5] was 0.931 (inactive). Moreover, the entries for the “fold change of Tryptamine concentration” value in [6] and in assay [7] were 1.02 (inactive) and 0.999 (inactive), respectively. Further, the “fold change of Putrescine concentration” value in the assay on Escherichia coli IAI1 [8] was 0.977 (inactive); in assay [9], 1.01 (inactive). Also, the “fold change of Cadaverine concentration” value with Escherichia coli IAI1 [10] is 1.06 (inactive); in [11] it was 1.01 (inactive). In assay [12], the “fold change of 2-Phenylethylamine concentration” value was 1.05 (inactive).

On to `COC1=C(OC)C(=O)C(CCCCCCCCCCO)=C(C)C1=O` [Idebenone] (20 µM), for which the growth turned out to be 1.18 in assay [1], 1 with Escherichia coli IAI1 [2], 1.01 in [3] and 0.839 in assay [4]. Also, in [5], the “fold change of Histamine concentration” value was 1.06 (inactive). In addition, the “fold change of Tryptamine concentration” value is 1.02 (inactive) in [6] and 1.06 (inactive) in [7]. In addition, the “fold change of Putrescine concentration” value is 0.947 (inactive) in the assay with Escherichia coli IAI1 [8] and 1.01 (inactive) in assay [9]. Further, the “fold change of Cadaverine concentration” value in the assay on Escherichia coli IAI1 [10] is 1.05 (inactive); in assay [11] it was 1.08 (inactive). Moreover, the “fold change of 2-Phenylethylamine concentration” value in [12] was 1.17 (inactive).

Consider `C[C@H]1O[C@H](O[C@H]2[C@H](O)[C@@H](O)[C@@H](O[C@@H]([C@H](O)[C@@H](O)C=O)[C@H](O)CO)O[C@@H]2CO)[C@H](O)[C@@H](O)[C@@H]1N[C@H]1C=C(CO)[C@@H](O)[C@H](O)[C@H]1O` [Acarbose] (20 µM), for which the growth in assay [1] was 0.918; with Escherichia coli IAI1 [2], 1.03; in assay [3], 1.04; in [4], 1.05. Moreover, the “fold change of Histamine concentration” value in assay [5] was 1.15 (inactive). For the same molecule, the “fold change of Tryptamine concentration” value is 1.02 (inactive) in assay [6] and 0.997 (inactive) in [7]. Further, the “fold change of Putrescine concentration” value is 0.948 (inactive) in the assay on Escherichia coli IAI1 [8] and 1.07 (inactive) in assay [9]. The “fold change of Cadaverine concentration” value in the assay with Escherichia coli IAI1 [10] is 1.12 (inactive); in assay [11], 0.996 (inactive). Besides, in [12], the “fold change of 2-Phenylethylamine concentration” value is 0.978 (inactive).

Turning to `C[C@H](Cc1cc2c(c(C(N)=O)c1)N(CCCO)CC2)NCCOc1ccccc1OCC(F)(F)F` [Silodosin] (20 µM), the growth in assay [1] stood at 1; in the assay on Escherichia coli IAI1 [2] it was 1; in assay [3], 1.02; in assay [4], 1.11. For the same molecule, the “fold change of Histamine concentration” value in assay [5] was 0.918 (inactive). Further, the “fold change of Tryptamine concentration” value was 1.08 (inactive) in [6] and 1.01 (inactive) in [7]. Moreover, the “fold change of Putrescine concentration” value in the assay with Escherichia coli IAI1 [8] was 0.941 (inactive); in assay [9], 0.992 (inactive). Moreover, the “fold change of Cadaverine concentration” value (in the assay with Escherichia coli IAI1 [10]; in assay [11]) was 1.02 (inactive) each time. Further, in assay [12], the “fold change of 2-Phenylethylamine concentration” value is 0.999 (inactive).
